Experimental data as given in PubChem BioAssay AID485346 (Sanford-Burnham Center for Chemical Genomics, 2010).
About 10,000 (3%) of roughly 330,000 compounds were called active.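 The calls were made as follows: active = inhibition of at least 50% at 8 µM in the primary screen; inactive = the rest.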 This excerpt belongs to a sample that is enriched for actives.

Target: Protein Mdm4 (Homo sapiens) + E3 ubiquitin-protein ligase Mdm2 (Homo sapiens) (UniProt O15151+Q00987)
Assay: inhibitors of human Mdm2-MdmX association, primary screen, cell-based, luminescence, split luciferase, SaOS-2, uHTS (AID 485346)
Settings: SaOS-2 split-luciferase Mdm2/MdmX complementation, at 8 µM, hits give high values

Sequence of Protein Mdm4 (Homo sapiens) + E3 ubiquitin-protein ligase Mdm2 (Homo sapiens) (O15151 whole entry, looked up): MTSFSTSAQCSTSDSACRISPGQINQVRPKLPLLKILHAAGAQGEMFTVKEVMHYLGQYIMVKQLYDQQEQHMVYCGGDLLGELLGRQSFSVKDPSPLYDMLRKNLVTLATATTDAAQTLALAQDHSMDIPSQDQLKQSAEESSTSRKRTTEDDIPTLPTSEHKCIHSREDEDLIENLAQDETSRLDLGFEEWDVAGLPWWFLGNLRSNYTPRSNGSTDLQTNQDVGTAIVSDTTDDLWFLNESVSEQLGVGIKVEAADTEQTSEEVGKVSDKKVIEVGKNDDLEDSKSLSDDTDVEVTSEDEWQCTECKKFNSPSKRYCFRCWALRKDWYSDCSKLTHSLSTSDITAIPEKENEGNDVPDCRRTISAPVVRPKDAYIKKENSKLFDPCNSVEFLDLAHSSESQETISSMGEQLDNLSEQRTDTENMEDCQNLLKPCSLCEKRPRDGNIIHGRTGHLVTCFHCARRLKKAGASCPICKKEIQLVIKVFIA
Sequence of Protein Mdm4 (Homo sapiens) + E3 ubiquitin-protein ligase Mdm2 (Homo sapiens) (Q00987 whole entry, looked up): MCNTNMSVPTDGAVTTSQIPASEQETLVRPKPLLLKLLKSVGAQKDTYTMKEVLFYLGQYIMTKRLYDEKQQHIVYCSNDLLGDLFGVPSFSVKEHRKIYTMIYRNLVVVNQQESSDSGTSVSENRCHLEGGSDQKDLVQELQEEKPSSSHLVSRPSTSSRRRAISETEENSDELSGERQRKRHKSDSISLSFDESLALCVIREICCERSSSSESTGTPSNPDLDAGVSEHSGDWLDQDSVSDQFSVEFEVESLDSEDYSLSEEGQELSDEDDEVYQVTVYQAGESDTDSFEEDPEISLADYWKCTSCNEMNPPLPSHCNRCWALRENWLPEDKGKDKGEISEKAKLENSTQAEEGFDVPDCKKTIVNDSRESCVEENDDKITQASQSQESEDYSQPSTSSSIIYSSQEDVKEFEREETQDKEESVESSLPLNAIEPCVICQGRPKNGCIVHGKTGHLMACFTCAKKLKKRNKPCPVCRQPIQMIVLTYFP

inhibition, active:
Cc1ccc(C)c(N2CCN(C(=O)CCCCCn3c(=S)[nH]c4ccc(N5CCOCC5)cc4c3=O)CC2)c1 85.6%
O=C(Oc1c(-c2ccco2)oc2ccccc2c1=O)c1cccnc1 56.6%
COc1cc(NC(=O)c2cncc(-c3ccc(C#N)cc3)c2)cc(C(=O)Nc2cccc(C(F)(F)F)c2)c1 59.6%
CC(NC(=O)Nc1ccccc1)C(c1cccs1)N1CCN(c2ccccc2)CC1 (stereo not given) 58.6%
COc1ccc(NC(=O)c2cc(-c3cc(OC)c(OC)c(OC)c3)nc3ccccc23)c(OC)c1 61.6%
Cc1[nH]c(C)c(S(=O)(=O)N2CCN(c3cccc(C(F)(F)F)c3)CC2)c1C(=O)N1CCCCC1 76.3%
CCN1CCN(CCNC(=O)c2ccc(/C=C3/Sc4ccccc4N(Cc4cccc(C)c4)C3=O)cc2)CC1 96.1%
O=C(CCCN1C(=O)/C(=C\c2ccccc2)SC1=S)Nc1ccccc1O 79.6%
Cc1ccc(C(=O)Nc2sc(Cc3ccc4c(c3)OCO4)c(C)c2C(N)=O)cc1 75.3%
CCCC(=O)Nc1nc2ccc(NC(=O)c3cccnc3)cc2s1 56.4%
O=C(/C=C/c1ccc(Cl)c([N+](=O)[O-])c1)c1cccnc1 84.3%
COC(=O)C1=C(Nc2ccc(C)cc2)C=C(C)C(C(=O)OC)C1c1ccc(F)cc1 (stereo not given) 50.9%
CCOC(=O)/C=C/C(=O)OCC(=O)NC(c1ccccc1)c1ccccc1 69.4%
C=CCC[C@@H](Cc1ccc(F)cc1)C(=O)OC[C@H](Cc1c[nH]c2ccccc12)NC(=O)[C@@H](CC=C)CC(=O)N(CCO)Cc1ccccc1 87.5%
CCOC(=O)Nc1ccc2c(c1)N(C(=O)CCCl)c1ccccc1[S@]2=O 84.3%
OC(CNCC1CCCO1)Cn1c2ccc(Br)cc2c2cc(Br)ccc21 (stereo not given) 101%
Oc1c(Br)cccc1/C=N/Nc1c(F)c(F)c(F)c(F)c1F 82.4%

inhibition, inactive:
COc1ccc(C)cc1NC(=O)CCCN1C(=O)NC(C)(C)C1=O 7.88%
CCCn1c2ccccc2c2cnn(CC(=O)NCCCN3CCCCC3CC)c(=O)c21 (stereo not given) 24%
O=C(CN1C(=O)C2C3C=CC(C3)C2C1=O)Nc1nc(-c2ccccn2)cs1 (stereo not given) 33.1%
Cc1ccccc1NC(=O)c1ccccc1NS(=O)(=O)c1cccc2cccnc12 11.2%
Cc1c(Br)c([N+](=O)[O-])nn1CC(=O)Nc1sc2c(c1C(=O)OC(C)C)CCC(C)C2 (stereo not given) 23.2%
COc1ccc(CCNC(=S)N2CCN(S(=O)(=O)c3ccc(F)cc3)CC2)cc1 27.9%
Cc1ccc2[nH]c3c(=O)n(Cc4ccccn4)cnc3c2c1 7.52%
COc1cccc(OC)c1C(=O)Nc1sc2c(c1C(N)=O)CCCC2 19%
CC(C)CCSc1ncnc2c1oc1nc3c(cc12)COC(C)(C)C3 -3.42%
CCOc1ccccc1Nc1ccc2nonc2c1[N+](=O)[O-] 9.13%
CCCC[C@@H]1CN=C(N)N1CCCC 16.5%
Cc1cc(C(=O)CSc2nc(N)cc(=O)[nH]2)c(C)n1Cc1ccco1 22.2%
COc1ccc(Cl)cc1NC(=O)CN(C)C(=O)c1ccc2n[nH]nc2c1 10.7%
Cc1nc(C)c(C(=O)N(c2ccc(C)c(C)c2)C(C(=O)NCc2ccco2)c2ccccc2)s1 (stereo not given) -6.49%
CCOC(=O)Cn1c2c(c(-c3ccccc3OC)cc1=O)CCCC2 -13.8%
CN(C)CCCNC(=O)/C=C/c1ccc(OCc2c(F)cccc2Cl)cc1 41.4%
CN(C(=O)c1c(Cl)cnn1C)C12CC3CC(CC(C3)C1)C2 4.45%
Cc1ccc(C(=O)NCC(=O)O)s1 14%
CC1CCN(C(=O)c2ccc3c(c2)NC(=O)CN3)CC1 13%
COC(=O)c1c(-c2ccc(C)cc2)csc1N 16.7%
CC(=O)c1ccc2c(c1)c1ccccc1n2CC(C)C 47.4%
CCn1nc(C)c(CNC(=O)C2CCC(=O)N(Cc3cccc(F)c3)C2)c1C (stereo not given) 28.2%
CCOCCCNC(=S)N1CCC(NC(=O)C2CCCCC2)CC1 15.2%
COc1ccc(CC(=O)Nc2ccc(C(=O)NC(C)(C)C)cc2)cc1 -11.9%
COc1ccc(-c2cc(C(=O)N/N=C/c3cccnc3)c3ccccc3n2)c(OC)c1 -12.7%
CCOC(=O)/C(=N\Nc1ccccc1[N+](=O)[O-])c1csc(Nc2ccccc2)n1 23.4%
COCCOC(=O)c1c(C)oc2cc(Br)c(OCC(N)=O)cc12 6.08%
COc1ccc(-c2[nH]ncc2CN(C)Cc2c(C)n[nH]c2C)c(OC)c1 15.3%
C=CCC[C@H](Cc1ccc(F)cc1)C(=O)OC[C@@H](NC(=O)[C@@H](CC=C)CC(=O)N[C@H](CO)Cc1ccccc1)C(C)(C)C 46.7%
COc1ccc(NC(=O)CCCC2CCCCC2)c(OC)c1 -13.7%
CCOc1cnc(C(=O)NNC(=O)c2ccccc2Br)o1 -14.2%
COc1ccc(C(=O)NC(C)Cn2nc(C)cc2C)cc1OC1CCN(C(C)=O)CC1 (stereo not given) 2.18%
Cc1ccc(-n2nc3c(=O)n(C(C)C(=O)NCc4ccc5c(c4)OCO5)nc(C)c3c2C)cc1 (stereo not given) 32.4%
COc1ccc(/C=C/C(=O)N2CCCC2)cc1OC 5.87%
CC(=O)NC1CCN(CC(=O)Nc2nccs2)CC1 10.5%
CC(=O)c1ccc(NC(=S)N(Cc2ccccc2)C(C)C2CC2)cc1 (stereo not given) 29.9%
Cc1cccc(C(=O)NCC(=O)OCC(=O)N2CC3(C)CC2CC(C)(C)C3)c1 (stereo not given) -13.6%
COc1ccccc1OCCCC(=O)Nc1ccc2c(c1)OCCO2 6.28%
O=c1c2c3c(sc2n(CCN2CCCC2)c(=O)n1Cc1ccccc1)CCCCC3 28.5%
O=c1c2ccccc2nc(N/N=C/c2ccccc2)n1O -0.971%
CCCSc1ccc([C@H]2N[C@@](Cc3ccccc3)(C(=O)OC)[C@H]3C(=O)N(C)C(=O)[C@@H]23)cc1 42.6%
Cc1ccc(-n2c(SCC(=O)NCc3ccc4c(c3)OCO4)nnc2-c2cccnc2)c(C)c1 1.7%
O=S(=O)(Nc1cc(Cl)ccc1N1CCOCC1)c1ccccc1Cl 1.14%
Cc1nonc1C1CCCN1Cc1nc(-c2ccc(F)cc2F)oc1C (stereo not given) 29.7%
CC(C)OCCCNC(=O)CN1C(=O)/C(=C/c2ccccc2F)Oc2ccccc21 13.4%
CCCCN1CCNC1=S 27%
CN(C(=O)c1cccc(NC(=O)Cc2cccc([N+](=O)[O-])c2)c1)C1CCCCC1 18.4%
COc1ccc2c(c1)c1nc3n(c(=O)c1n2CC(=O)Nc1ccccc1)CCS3 41.9%
COC(=O)c1ccc(Sc2ccc(F)cc2)c(N)c1 -11%
CC(=O)c1ccc(S(=O)(=O)N2CCC3(CC2)OCCO3)cc1 -6.56%
COc1ccc(NC(=O)N(C)C[C@H]2Oc3ccc(NC(=O)C4CC4)cc3C(=O)N([C@H](C)CO)C[C@@H]2C)cc1 -5.08%
CS(=O)(=O)c1ccc(Cl)c(NC(=O)COC(=O)c2ncc(Cl)c(Cl)c2Cl)c1 13.8%
CCc1ccccc1NC(=O)[C@@H]1CCC(=O)N1C1OC(=O)c2c1ccc(OC)c2OC (stereo not given in full) 18.1%
CN(C)S(=O)(=O)c1ccc(C(=O)NCCN=C2NS(=O)(=O)c3ccccc32)cc1 7.98%
Cc1ccc(NC(=O)C2CC2)cc1S(=O)(=O)N1CCOCC1 -2.88%
COCCCNC(=O)CN1CCN(Cc2ccccc2Cl)C1=O -6.08%
Cc1cccn2c(=O)c3cc(C#N)c(=O)n(CCCN4CCOCC4)c3nc12 16%
Cc1ccccc1CNC(=O)CCC(=O)N1Cc2ccccc2Oc2ncccc21 18.7%
CCOC(=O)NC(=O)C(=CNc1cccc(OC)c1)C(=O)NC(=O)OCC 9.28%
CCCCn1c(N)c(N(CC(C)C)C(=O)c2ccc(Br)o2)c(=O)[nH]c1=O 25.9%
CC(NC(=O)c1ccco1)C(=O)Nc1nc(-c2ccccn2)cs1 (stereo not given) 21.9%
O=c1[nH]nc(SCCS(=O)(=O)c2ccc(F)cc2)n1-c1ccccc1C(F)(F)F 25.1%
COc1ccc(-c2c(C)cc3oc(=O)cc(-c4ccccc4)c3c2C)cc1C=O 27.5%
O=C(Nc1cc(C(F)(F)F)ccc1Cl)C(=O)N1CCCCC1 4.88%
CCN(CC)C(=O)Cn1cc(S(=O)(=O)CC(=O)NCc2ccc3c(c2)OCO3)c2ccccc21 15.5%
O=C(Nc1nnc(-c2ccco2)o1)c1ccc(S(=O)(=O)N2CCOCC2)cc1 -9.19%
CC(C(=O)O)N1C(=O)c2cccc3cccc1c23 (stereo not given) 14.4%
C=CCC[C@H](Cc1ccc(F)cc1)C(=O)OC[C@H](C)NC(=O)[C@H](CC=C)CC(=O)N(CCO)Cc1ccccc1 -2.85%
COCCN1C(=O)N(c2ccc(Cl)cc2)C(=O)C1CC(=O)Nc1cc(OC)cc(OC)c1 (stereo not given) 22.4%
Cc1cccc(NS(=O)(=O)c2cccc(C(=O)NNC(=O)c3ccccc3O)c2)c1 46%
O=C(Nc1ccc(N2CCN(C(=O)C3CC3)CC2)cc1)c1cccs1 -10.3%
C=CCn1c2ccccc2c2nnc(SCc3[nH]c(=O)[nH]c3C(=O)CCCCC(=O)OCC)nc21 26.8%
COc1nc(N=C(N)N)nc2c(C)cccc12 22.9%
